Experimental findings from PubChem BioAssay AID647 (Vanderbilt High Throughput Screening Facility, 2007) are described below.

Out of some 2,200 compounds screened, about 1,400 (64%) were called active. So high a share suggests a set chosen from earlier hits. A selection follows. A number with no mark means an inactive call.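 Rule for the calls: active = luminescence in either replicate above plate mean of wells with a partly effective reference agonist dose plus 3 SD; inactive = the rest.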

The test in a line: effects on beta-adrenoceptor cAMP reporter signal – cell-based, secondary assay 2, luminescence, counter-screen for D1 allosteric modulator project, confirmation (AID 647).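 Note: isoproterenol raises cAMP through native beta-adrenoceptor Gs so signal bypasses D1; raw luminescence counts from the Envision reader with one value per duplicate well.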 The conditions noted are these: HEK293 D1 CRE-luciferase, isoproterenol EC30 counter-screen; at 10 µM; stronger effect = higher value. In general terms: A counterscreen serves to expose hits that act by an unwanted route or on another target.
Consider `Cc1nn(-c2ccccc2)c2c1C(=O)NC(=O)C(C)(C)C2`, for which the luminescence is 3700 (active).

As to `CCc1cc(=O)oc2cc(OCC(=O)N3CCCc4ccccc43)ccc12`, the luminescence is 4550 (active). Next, `COc1ccc(Nc2cc(C)nc(-n3nc(C)cc3C)n2)cc1`: 3540 (active).

On to `CCOc1ccc(Cn2c(SCCCCC#N)nc3c2c(=O)n(C)c(=O)n3C)cc1OCC`, for which the luminescence was 5750 (active). Consider `Cn1c(=O)c2[nH]c(NCC3CCCO3)nc2n(-c2ccccc2)c1=O` (stereo unspecified), for which the luminescence is 2780. Next, `Oc1ccc(-c2csc(Nc3cccnc3)n2)cc1`: 3250 (active); `CC1CCN(c2nc3c(c(=O)[nH]c(=O)n3C)n2CCCc2ccccc2)CC1`: 5160 (active).

Consider `CCOC(=O)c1c(NC(=O)CSc2nnc(Cc3csc(N)n3)n2C)sc(C)c1C`, for which the luminescence was 2440.

On to `CN(C)c1nc(N)nc(CSc2nnnn2-c2cccc3ccccc23)n1`, for which the luminescence was 3420 (active). With `COc1ccc(-c2n[nH]c(C)c2-c2ccc(OC)c(OC)c2)c(O)c1` the figure was 3290 (active). `C/C(Cl)=C\Cn1c(Nc2cccc(C)c2)nc2c1c(=O)n(C)c(=O)n2C`: the luminescence was 3460 (active). Regarding `CCOC(=O)c1c(NC(=O)CSc2nnc(CN3CCOCC3)n2C)sc2c1CCCC2`, the luminescence is 2880. Next, `CCCCSc1nc2c(c(=O)n1CC)SC(C)C2` (stereo unspecified): 2820; `CCc1ccc2oc(=O)cc(CN3CCCCC3C)c2c1` (stereo unspecified): 3040 (active). As to `CCOc1ccc(Nc2oc(Cc3ccccc3)nc2C#N)cc1`, the luminescence was 5850 (active).

In the case of `COc1ccc(-c2nnco2)cc1OC`, the luminescence is 3030 (active). With `COC(=O)Nc1ncc(CN2C(=O)c3ccccc3C2=O)s1` the figure was 2570; with `CCCN1Cc2cccc(C(=O)NCc3ccccc3)c2C1=O`, 3680 (active); with `CCOc1cccc(-n2nnnc2-c2ccc(OC)cc2)c1`, 4040 (active). With `O=C(NCc1ccccn1)c1ccc2nc(-c3ccco3)c(-c3ccco3)nc2c1` the figure was 2550; with `CCCc1nc(-c2ccccc2O)n(-c2ccccc2)n1`, 3160 (active); with `COc1ccc(S(=O)(=O)Nc2ccc(S(=O)(=O)N3CCCCC3)cc2)cc1OC`, 3220 (active).

As for `CCn1c(=N)c(S(=O)(=O)c2ccc(F)cc2)cc2c(=O)n3ccccc3nc21`, the luminescence is 5680 (active). For the compound `COc1ccc(Nc2oc(-c3ccccc3Cl)nc2C#N)cc1`, the luminescence is 3960 (active). Next, `CCn1cc(C(=O)NCC2COc3ccccc3O2)c2cc(OC)c(OC)cc2c1=O` (stereo unspecified): 2910. With `O=C(C1CCC1)N1CCc2cc(S(=O)(=O)NCc3cccnc3)ccc21` the figure was 3060; with `COc1cc(-c2nn3c(-c4cccc(C)c4)nnc3s2)cc(OC)c1OC`, 4430 (active). Take `CC(C)n1c(C(O)c2ccccc2)nc2ccccc21` (stereo unspecified): the luminescence is 2350.

As to `N#CCSc1nc2ccccc2c(=O)n1-c1ccccc1`, the luminescence was 4560 (active). `Nc1ccc(S(=O)(=O)NC(=O)c2ccccc2)cc1`: the luminescence was 2950.

With `N#CCCN1CCN(S(=O)(=O)c2ccc(S(=O)(=O)NC3CCCCC3)cc2)CC1`, the luminescence is 2440. Consider `CC(=O)Nc1cccc(Oc2cc(C#N)c(C#N)cc2N2CCOCC2)c1`, for which the luminescence is 4140 (active). With `FC(F)(F)c1cc(-c2ccco2)nc(N2CCOCC2)n1` the figure was 4220 (active); with `CCNc1nc(NCC)nc(N(C)n2cnnc2)n1`, 3650 (active). As for `O/N=C(\c1ccc2c(c1)OCCO2)C1CCCCC1`, the luminescence is 2880 (active). Next, `O=c1cc(-c2ccccc2)nc(N2CCCCC2)[nH]1`: 3010; `COc1ccc(CCN(C)C(=O)C2CCCN(Cc3ccc(OC)c(OC)c3)C2)cc1OC` (stereo unspecified): 2610.

Regarding `CC(C)c1cc(C(=O)O)on1`, the luminescence is 2070.

With `c1ccc(COc2nsnc2N2CCOCC2)cc1`, the luminescence was 4500. For the compound `CC(=O)c1ccc(Oc2cc(C)nc(-n3nc(C)cc3C)n2)cc1`, the luminescence was 6880 (active). As to `O=C(CSc1nnc2scc(-c3ccc(F)cc3)n12)NCc1ccco1`, the luminescence was 2580.
